# Screening data from PubChem BioAssay.
# KAT2A inh: GCN5L2 (KAT2A) acetyltransferase inhibition; 390,000 tested, 0.21% active; GCN5L2 HAT assay, ThioGlo1 CoA-SH fluorescence; Potency, µM (top dose mostly 58.9 µM), inactives show at the highest dose activity change, negative = inhibition, usual class: inhibitors; Q92830
#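 Free CoA generated was detected with ThioGlo1 (50uM) fluorescence at Ex340nm/Em540nm, read immediately and after 20 min at room temperature. Enzyme, 20 nM in HEPES pH 7.5 buffer, saw compounds 15 min before adding 75uM H3(1-25) peptide and 70uM acetyl-CoA.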
# PLK1 PBD inh: blocks phosphopeptide binding to human PLK1 polo-box domain; P53350; Plk1 PBD binding of FITC phosphopeptide, fluorescence polarization; Potency, µM, for inactives: max response, negative = inhibition, actives largely listed as inhibitors; 360,000 tested, 2.8% active; also: series mostly up to about 57 µM; nearly all actives have a fitted effect of over 65% in size
# TDP1 inh: blocks human tyrosyl-DNA phosphodiesterase 1; Q9NUW8; Potency, µM (titrated, usually from 130 µM), for inactives: at the highest dose activity change, negative = inhibition, usual class: inhibitors; recombinant TDP1, AlphaScreen DNA substrate cleavage; AID 485290; 350,000 tested, 0.28% active; also: nearly all actives have a fitted effect of over 40% in size
#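 Recombinant E. coli-expressed Tdp1 (1 nM) preincubated with compound 15 min at RT, then 5'-biotin/3'-phosphotyrosine-FITC DNA substrate (15 nM) added for 5 min. AlphaScreen beads (10 ug/ml) added, 10 min RT; tyrosine-FITC cleavage read as signal loss.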
# TDP1 cell CPT: growth inhibition of DT40 Tdp1-/-;hTDP1 cells with camptothecin (screen for TDP1 inhibitors) | 420,000 tested, 12% active | AID 686979 | Potency, µM (series often up to 46.2 µM), for the others: at the top dose activity change, negative = growth inhibition, hits mostly inhibitors | chicken DT40 Tdp1-/-;hTDP1 cells + 20 nM CPT, ATP luminescence, 48 h; also: nearly all actives have a fitted effect of over 55% in size
#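 Cell growth measured by CellTiter-Glo luminescence after a minimum 48 h, 37 C compound exposure with 20 nM CPT in Tdp1-knockout DT40 cells stably expressing hTDP1, seeded 400/well; qHTS titration format.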
# VDR inhibitor: blocks the human vitamin D receptor. P11473. VDR-SRC2-3 peptide fluorescence polarization, 2 h. Potency, µM, for the others: max response, negative = inhibition, most hits filed as inhibitors. 400,000 tested, 0.93% active
# Target sequence (P11473 whole entry, looked up): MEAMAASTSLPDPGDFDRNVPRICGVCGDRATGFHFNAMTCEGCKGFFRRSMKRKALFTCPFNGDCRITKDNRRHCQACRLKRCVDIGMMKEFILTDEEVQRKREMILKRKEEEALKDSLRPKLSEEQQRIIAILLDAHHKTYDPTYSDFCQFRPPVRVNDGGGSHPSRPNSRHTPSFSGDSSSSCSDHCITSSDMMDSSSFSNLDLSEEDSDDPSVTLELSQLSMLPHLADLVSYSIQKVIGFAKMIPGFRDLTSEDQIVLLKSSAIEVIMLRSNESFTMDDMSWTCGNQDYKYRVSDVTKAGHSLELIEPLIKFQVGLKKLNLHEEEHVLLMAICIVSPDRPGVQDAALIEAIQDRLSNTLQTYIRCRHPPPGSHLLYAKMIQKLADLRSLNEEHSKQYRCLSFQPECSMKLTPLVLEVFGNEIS
#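 Fluorescence polarization assay measuring small-molecule disruption of VDR binding to the coregulator peptide SRC2-3. Compounds were pin-transferred (23 nl) into the reagent mix and incubated 2 h at room temperature before reading.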
# DT40 TDP1 no CPT: qHTS for Inhibitors of human tyrosyl-DNA phosphodiesterase 1 (TDP1): qHTS in cells in absence of CPT; DT40 Tdp1-/- hTDP1 cells, no CPT, ATP luminescence, 48 h; Potency, µM (doses to about 46.2 µM), without a hit: at the highest dose activity change, negative = growth inhibition, most hits filed as inhibitors; 420,000 tested, 15% active; AID 686978, 2013; also: nearly all actives have a fitted effect of over 55% in size
#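 Growth of hTDP1-complemented DT40 Tdp1-knockout cells is measured by ATP luminescence after at least 48 hr compound exposure at 37 °C, with DMSO substituting for the 20 nM CPT used in the parallel screen.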
# * = called active by the depositor; ? = inconclusive; . = not tested or not shown; ! = not confirmed by another sample; [ ] = remark or other dose. Compounds with a hit are over-represented: about 18% of the library has one in this group of screens. Calls follow the shape of the dose curve; as a rule, active = well fitted curve in the direction sought with a large enough effect; inconclusive = small, poorly fitted or top-dose-only effect, or another doubt; inactive = no such curve, though single readings can be large; an effect the other way counts as inactive or inconclusive. % is scaled to controls: 0 for no effect and ±100 for the full control effect; potency is read from the fitted curve at half-maximal effect.
SMILES,KAT2A inh,PLK1 PBD inh,TDP1 inh,TDP1 cell CPT,VDR inhibitor,DT40 TDP1 no CPT
Cn1c(=O)c(-c2ccc(Cl)cc2)nc2cnc(OCc3ccccc3)nc21,-6.6%,.,.,0.3%,1.3%,11.7%
CN(Cc1cccs1)c1nc(-c2cccnc2)nc2ccccc12,-6.0%,-11.4%,4.8%,23.1µM*,-20.4%,?
O=S(=O)(c1ccc2oc3ccccc3c2c1)N1CCCC1,-1.9%,?,-4.4%,-22.9%,0.9%,?
O=C(N/C(=C\c1cccc(Br)c1)C(=O)N1CCCCC1)c1ccco1,-3.9%,-19.6%,9.1%,-25.1%,-28.6%,-21.2%
CCOC(=O)c1ccc(NC(=O)CC2COc3ccccc3O2)cc1 (stereo not given),-6.9%,-6.8%,-1.1%,2.8%,3.2%,1.03µM*
CC1CCCCN1Cc1nc2c(c(=O)n(C)c(=O)n2C)n1Cc1c(F)cccc1Cl (stereo not given),0.0%,-10.9%,.,7.31µM*,-6.2%,10.3µM*
COc1ccccc1NS(=O)(=O)c1ccc(C)c(NC(=O)c2ccc(S(=O)(=O)N3CCCCCC3)cc2)c1,-10.4%,-1.0%,-1.8%,?,5.9%,20.6µM*
CC1(OC(=O)CCc2ccccc2)C(=O)C=C2C=C3CCCN3C=C2C1=O (stereo not given),-16.8%,-25.8%,4.47µM*!,8.8%,-7.8%,-1.8%
COc1ccc2nc(NC(=O)c3ccc(S(=O)(=O)N4CCCC(C)C4)cc3)sc2c1 (stereo not given),-20.5%,.,5.4%,16.4µM*,5.3%,11.6µM*
COC[C@H]1CCCN1c1ccc2c(c1)O[C@@H](COCc1ccccc1)CN([C@@H](C)c1ccccc1)S2(=O)=O,.,-1.7%,.,10.3µM*,.,7.31µM*
CCc1ccccc1NC(=O)c1nnn(-c2ccc(F)cc2)c1C,-2.2%,.,-2.9%,-17.1%,-3.6%,?
CSc1nc(C(=O)N2CCc3c(cnc(C)c3CNC(=O)c3ccc4c(c3)OCO4)C2)cs1,.,.,.,0.13µM*,.,0.164µM*
CC(=O)c1sc(NC(=O)C(C)C)nc1C,-0.9%,-10.9%,-3.8%,-0.4%,1.5%,-20.7%
O=C(O)c1cc(F)c(S(=O)(=O)N2CCN(S(=O)(=O)c3ccc4c(c3)OCCO4)CC2)cc1F,.,.,-4.4%,.,.,.
Cc1c(NC(=O)N(C)c2ccccc2)c(=O)n(-c2ccccc2)n1C,-5.6%,-13.6%,.,6.7%,-16.5%,-3.7%
COC(=O)[C@]1(Cc2ccccc2)N[C@H](CN(C)C(=O)c2ccc(F)cc2)[C@@H]2C(=O)N(C)C(=O)[C@@H]21,2.2%,-9.6%,0.7%,-14.7%,0.6%,-2.8%
CCOC(=O)c1cnc2c(Cl)cc(Cl)cc2c1Nc1ccccc1OC,-8.2%,.,.,-7.3%,-20.4%,-7.1%
CC1(C)SC2C(C(=O)O)N=C(Cc3ccccc3)N2C1C(=O)O (stereo not given),.,-3.7%,.,26.6%,4.9%,0.0%
CCc1ccc(NC(=O)Cn2ncc3c4ccccc4n(C)c3c2=O)cc1,1.3%,23.8µM*,0.0%,?,?,?
CCOc1ccc(NC(=O)N2CCC(c3nc4ccccc4o3)CC2)cc1,-6.6%,-3.4%,2.6%,?,8.2%,?
CSc1nc2nccc(/C=C\c3ccccc3)n2n1,-6.3%,-7.4%,4.8%,?,11.1%,23.1µM*
